Experimental data taken from PubChem BioAssay AID1345085 (National Center for Advancing Translational Sciences (NCATS), 2018).
Records with an inconclusive call do not appear. Values without a mark were called inactive. Calls of active or inactive are those of the source. The call rests on the fitted dose curve; in most records, active means well fitted cell-killing curve with a large enough effect; inconclusive means small, poorly fitted or top-dose-only effect, or effect the other way; inactive means no such curve, though single readings can be large or run the other way.

System: Es-2
Assay: Confirmatory qHTS for gynecologic anti-cancer compounds from libraries of approved drugs and bioactive compounds; further: nearly all actives have a fitted effect of over 55% in size
Settings: gynecologic cancer cell panel viability, ATPlite luminescence, 48 h; series mostly up to 57.6 µM
Summary of the method: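 IC50 values derive from an ATPlite ATP-content luminescence assay following 48 h treatment at 37 C. Each compound ran as an 11-concentration, threefold series (57.5 uM to 0.977 nM); HEK 293T served as control line for selectivity index.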
On the % scale 0 is the no-effect control and ±100 the full control effect; potency means the concentration at half of the fitted maximal effect.

Row | Structure (SMILES) | Potency | activity change, negative = viability loss
1 | O=C(CCCCCCNC(=O)c1cnc(N(c2ccccc2)c2ccccc2)nc1)NO | 13.7 µM (active) | –
2 | CCN(CC)CCOc1ccc(/C(=C(\Cl)c2ccccc2)c2ccccc2)cc1 | 398 µM (active) | –
3 | CC(C)n1c(/C=C/[C@@H](O)C[C@@H](O)CC(=O)O)c(-c2ccc(F)cc2)c2ccccc21 | 5.44 µM (active) | –
4 | CCOC(=O)C1=C(C)NC2=C(C(=O)CC(C)(C)C2)C1c1ccc(-c2ccccc2)cc1 (stereo unspecified) | inactive | –
5 | Nc1ccccc1NC(=O)c1ccc(CNC(=O)OCc2cccnc2)cc1 | 7.69 µM (active) | –
6 | Cc1cc(Nc2nc(N[C@@H](C)c3ncc(F)cn3)ncc2Cl)n[nH]1 | inactive | –
7 | O=C(NOC[C@H](O)CO)c1ccc(F)c(F)c1Nc1ccc(I)cc1F | 0.344 µM (active) | –
8 | Cc1cc(C(C)Nc2ccccc2C(=O)O)c2nc(N3CCOCC3)cc(=O)n2c1 (stereo unspecified) | inactive | –
9 | COc1cc2ncnc(Nc3ccc(F)c(Cl)c3)c2cc1OCCCN1CCOCC1 | inactive | –
10 | O=C(NOCC1CC1)c1ccc(F)c(F)c1Nc1ccc(I)cc1Cl | 1.53 µM (active) | –
11 | Cc1cc(Nc2nc(N[C@@H](C)c3ccc(F)cc3)c(C#N)cc2F)n[nH]1 | 21.7 µM (active) | –
12 | Cn1c(=O)c(-c2c(Cl)cccc2Cl)cc2cnc(Nc3cccc(C(=O)O)c3)nc21 | 2.73 µM (active) | –
13 | CNc1nc(Nc2ccc(C(=O)N3CCOCC3)cc2OC)ncc1Cl | inactive | –
14 | CC(=O)O[C@H]1C(=O)[C@@]2(C)[C@H]([C@H](OC(=O)c3ccccc3)[C@]3(O)C[C@H](OC(=O)[C@H](O)[C@@H](NC(=O)c4ccccc4)c4ccccc4)C(C)=C1C3(C)C)[C@]1(OC(C)=O)CO[C@@H]1C[C@@H]2O | 0.0819 µM (active) | –
15 | CC[C@@]1(O)C(=O)OCc2c1cc1n(c2=O)Cc2c-1nc1ccccc1c2/C=N/OC(C)(C)C | 0.0153 µM (active) | –
16 | NS(=O)(=O)OC[C@@H]1C[C@@H](n2ccc3c(N[C@H]4CCc5ccccc54)ncnc32)C[C@@H]1O | 1.72 µM (active) | –
17 | FC(F)(F)c1ccc(/C=C/c2nc(COc3ccc(CCCCn4ccnn4)cc3)co2)cc1 | 24.3 µM (active) | –
18 | Cc1cnc(Nc2ccc(OCCN3CCCC3)cc2)nc1Nc1cccc(S(=O)(=O)NC(C)(C)C)c1 | 8.63 µM (active) | –

Row | Structure (SMILES) | Potency | activity change, negative = viability loss
19 | O=c1c2ccccc2nc2n1CCc1c-2[nH]c2ccccc12 | inactive | –
20 | COc1cc(Nc2c(C#N)cnc3cc(OCCCN4CCN(C)CC4)c(OC)cc23)c(Cl)cc1Cl | 21.7 µM (active) | –
21 | N#CC1(c2cccc(C(=O)Nc3cc(Oc4ccc5nc(NC(=O)C6CC6)sc5n4)ccc3F)c2Cl)CC1 | 5.44 µM (active) | –
22 | Cn1cnc2c(F)c(Nc3ccc(Br)cc3Cl)c(C(=O)NOCCO)cc21 | 6.85 µM (active) | –
23 | CC[C@H](Nc1ncnc2nc[nH]c12)c1nc2cccc(F)c2c(=O)n1-c1ccccc1 | – | 8.76% [at 10.7 µM]
24 | Cn1cnc([N+](=O)[O-])c1Sc1ncnc2nc[nH]c12 | 15.3 µM (active) | –
25 | CCOc1cc2ncc(C#N)c(Nc3ccc(F)c(Cl)c3)c2cc1NC(=O)/C=C/CN(C)C | 24.3 µM (active) | –
26 | CC(C)[C@@H](CS(=O)(=O)C(C)C)N1C(=O)[C@@](C)(CC(=O)O)C[C@H](c2cccc(Cl)c2)[C@H]1c1ccc(Cl)cc1 | inactive | –
27 | Cc1cc(C(=O)N2CCN(c3cccc(Cl)c3)CC2)n(-c2ccccc2)n1 | 2.43 µM (active) | –
28 | Cc1ccc(C(=O)Nc2cccc(C(F)(F)F)c2)cc1-c1ccc2nc(NCCN3CCOCC3)ncc2c1 | 5.44 µM (active) | –
29 | COc1cc2c(cc1-c1c(C)noc1C)ncc1[nH]c(=O)n(C(C)c3ccccn3)c12 (stereo unspecified) | 2.17 µM (active) | –
30 | CN1CCN(c2ccc(OC(F)(F)F)c(Nc3ncc4c(n3)-c3c(c(C(N)=O)nn3CCO)CC4)c2)CC1 | 0.217 µM (active) | –
31 | COc1ccc2c(c1)c(CC(=O)O)c(C)n2C(=O)c1ccc(Cl)cc1 | inactive | –
32 | NC(=O)c1cnc(-c2ccc(C3(N)CCC3)cc2)c(-c2ccccc2)c1 | 24.3 µM (active) | –
33 | O=C1Cc2cc(CCN3CCN(c4nsc5ccccc45)CC3)c(Cl)cc2N1 | inactive | –
34 | Nc1ncnc2c1ncn2[C@@H]1O[C@H](CO)C[C@H]1O | inactive | –
35 | O=C(c1ccc(/C=C/c2n[nH]c3ccccc23)cc1)N1CCNCC1 | 27.3 µM (active) | –
36 | C#C[C@]1(O)CC[C@H]2[C@@H]3CCC4=CC(=O)CC[C@@H]4[C@H]3CC[C@@]21CC | inactive | –
